The results in this text go back to PubChem BioAssay (Tox21).

A short description of test [1]: qHTS assay for small molecules that induce genotoxicity in human embryonic kidney cells expressing luciferase-tagged ATAD5 (AID 651632). Also: % is scaled to controls: 0 for no effect and ±100 for the full control effect; nearly all actives have a fitted effect of over 15% in size. In outline: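 HEK293T cells carrying a luciferase reporter tagged to ATAD5 were exposed to compound or DMSO vehicle for 16 hr at 37C, 5% CO2. Amplite was added, and after 30 min at room temperature luciferase activity was read as a marker of ATAD5 induction.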
Background: qHTS replaces the single test concentration by a dilution series.

Test [2] is described as follows: qHTS assay for small molecule agonists of the p53 signaling pathway - cell viability (AID 651633; calls by dose curve;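 also: p53RE-bla HCT reporter cells with a stable beta-lactamase p53 reporter; series mostly up to about 83 µM; % is scaled to controls: 0 for no effect and ±100 for the full control effect; nearly all actives have a fitted effect of over 30% in size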). In outline: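 p53RE-bla cells were treated with compound for 16 hours at 37 C. Cytotoxicity was then measured as CellTiter-Glo luminescence after 30 min at room temperature.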
Test [3] in a line: qHTS assay for small molecules that induce genotoxicity in human embryonic kidney cells expressing luciferase-tagged ATAD5 - cell viability (AID 651634; calls by dose curve; also: nearly all actives have a fitted effect of over 25% in size; also: potency is read from the fitted curve at half-maximal effect). The method, boiled down:
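HEK293T cells expressing luciferase-tagged ATAD5 were exposed to compound or DMSO for 15.5 hr at 37C, 5% CO2. Viability was then read as live-cell protease activity by CellTiter-Fluor fluorescence after 30 min at 37C.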

Test [4] is described as follows: qHTS assay for small molecule disruptors of the mitochondrial membrane potential - cell viability (AID 720634; calls by dose curve;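 also: human HepG2 liver cancer cells; series mostly up to about 83 µM; % is scaled to controls: 0 for no effect and ±100 for the full control effect; nearly all actives have a fitted effect of over 20% in size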). The method, boiled down: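 HepG2 cells seeded overnight at 37 C, then exposed to compound or DMSO for 1 hr at 37 C, 5% CO2. m-MPI dye added, then CellTiter-Glo for 30 min at room temperature; viability read as ATP luminescence.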
Test [5] can be described thus: qHTS assay to test for compound auto fluorescence at 590 nm (red) in HepG2 cells (AID 720674). Also: % is scaled to controls: 0 for no effect and ±100 for the full control effect. In outline:
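HepG2 cells, 2,000 per well in MEM with 10% FBS, attached overnight at 37 C, then got 23 nL compound or DMSO. After 1 hr at 37 C, 5% CO2, red fluorescence was read at 540/590 nm against Rose Bengal sodium as reference.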

Test [6] in a line: qHTS assay to test for compound auto fluorescence at 535 nm (green) in HepG2 cells (AID 720675). Also: % is scaled to controls: 0 for no effect and ±100 for the full control effect.
Test [7] in a line: qHTS assay to test for compound auto fluorescence at 460 nm (blue) in HEK293 cells (AID 720678). Also: % is scaled to controls: 0 for no effect and ±100 for the full control effect. The method, boiled down: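 Intrinsic compound fluorescence is recorded in live HEK293 cultures after overnight incubation at 37C, 5% CO2, using excitation 405 nm and emission 460 nm. Values are referenced to triamterene.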
The nature of test [8]: qHTS assay to test for compound auto fluorescence at 590 nm (red) in HEK293 cells (AID 720679). Also: % is scaled to controls: 0 for no effect and ±100 for the full control effect. The method, boiled down: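 Red autofluorescence, HEK293 cells: 2,000 cells/well; attach 4-5 hr 37C; add 23 nL cpd or DMSO; incubate o/n 37C 5% CO2; read Ex540/Em590; Rose Bengal sodium reference.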
Test [9] in a line: qHTS assay to test for compound auto fluorescence at 535 nm (green) in HEK293 cells (AID 720680). Also: % is scaled to controls: 0 for no effect and ±100 for the full control effect.
Test [10] can be described thus: qHTS assay to test for compound auto fluorescence at 460 nm (blue) in HEK293 cell free culture (AID 720681). Also: % is scaled to controls: 0 for no effect and ±100 for the full control effect. In outline:
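Compounds were added to cell-free DMEM with 10% FBS and fluorescence read directly. The blue channel used 405 nm excitation and 460 nm emission, with triamterene as the reference fluorophore.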

Test [11] is described as follows: qHTS assay to test for compound auto fluorescence at 535 nm (green) in HEK293 cell free culture (AID 720682). Also: % is scaled to controls: 0 for no effect and ±100 for the full control effect. The method, boiled down: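 Read-out: 485/535 nm fluorescence intensity, calibrated against fluorescein. Medium only (DMEM + 10% FBS, no cells); test compound or DMSO vehicle added by pintool before plate reading.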
Test [12] is described as follows: qHTS assay to test for compound auto fluorescence at 590 nm (red) in HEK293 cell free culture (AID 720683). Also: % is scaled to controls: 0 for no effect and ±100 for the full control effect. In outline:
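Cell-free wells of DMEM with 10% FBS received compound, and intrinsic fluorescence was read at excitation/emission 540/590 nm. Values expressed as equivalence to Rose Bengal sodium.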

A short description of test [13]: qHTS assay to test for compound auto fluorescence at 590 nm (red) in HepG2 cell free culture (AID 720684). Also: % is scaled to controls: 0 for no effect and ±100 for the full control effect. The method, boiled down:
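Compound was pinned into wells holding MEM with 10% FBS and no cells, and red fluorescence was read at Ex/Em 540/590 nm. Signal is expressed as auto fluorescence equivalency relative to Rose Bengal sodium.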

Test [14] in a line: qHTS assay to test for compound auto fluorescence at 460 nm (blue) in HepG2 cell free culture (AID 720685). Also: % is scaled to controls: 0 for no effect and ±100 for the full control effect. The method, boiled down:
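Compound (23 nL) or DMSO pinned into cell-free MEM with 10% FBS; blue fluorescence read at 405/460 nm excitation/emission, expressed as auto-fluorescence equivalency to triamterene.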

Test [15] is described as follows: qHTS assay to test for compound auto fluorescence at 535 nm (green) in HepG2 cell free culture (AID 720686). Also: % is scaled to controls: 0 for no effect and ±100 for the full control effect.
Test [16] can be described thus: qHTS assay to test for compound auto fluorescence at 460 nm (blue) in HepG2 cells (AID 720687). Also: % is scaled to controls: 0 for no effect and ±100 for the full control effect. The method, boiled down:
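HepG2 cells in MEM with 10% FBS, attached overnight at 37 C, were exposed to compound or DMSO for 1 hr at 37 C, 5% CO2. Blue fluorescence was read at 405/460 nm, with triamterene as reference fluorophore.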

Test [17] has as its target Glucocorticoid receptor (Homo sapiens) (UniProt P04150). Nature of the test: qHTS assay to identify small molecule agonists of the glucocorticoid receptor (GR) signaling pathway (AID 720691; active = well fitted activation curve with a large enough effect in the signal ratio in the repeat runs, not every such curve was filed as active; the % refers to the signal ratio; also: % is scaled to controls: 0 for no effect and ±100 for the full control effect). In outline: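 GR-bla HeLa cells (beta-lactamase reporter under glucocorticoid response element) were plated 4 h at 37 C/5% CO2, given compounds in DMSO, and incubated 18 h at 37 C. LiveBLAzer B/G FRET substrate was added for 2 h at room temperature, then fluorescence intensity read.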

Test [18] shares this target. Nature of the test: qHTS assay to identify small molecule antagonists of the glucocorticoid receptor (GR) signaling pathway (AID 720692; active = well fitted inhibition curve with a large enough effect in the signal ratio in the repeat runs, not every such curve was filed as active; the % refers to the signal ratio; also: % is scaled to controls: 0 for no effect and ±100 for the full control effect). In outline: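 GR-bla HeLa cells (beta-lactamase reporter under glucocorticoid response element) were pre-plated 4 h at 37 C, treated with compounds plus 5 nM dexamethasone (final) for 18 h, then read by LiveBLAzer B/G FRET fluorescence after 2 h.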

Test [19] in a line: qHTS assay for small molecule disruptors of the mitochondrial membrane potential (AID 720635). Also: potency is read from the fitted curve at half-maximal effect. In outline: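 HepG2 cells exposed to compound 1 hr at 37C, then Mito-MPS dye 30 min. Ratio read of aggregate (540/590 nm) versus monomer (490/535 nm) fluorescence.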

Unmarked numbers belong to inactive results. Records with an inconclusive call do not appear. Active and inactive are the calls of the source. Unless noted, calls follow the shape of the dose curve; as a rule, active = well fitted curve in the direction sought with a large enough effect in the repeat runs; inconclusive = weak or mixed curves; inactive = no such curve, though single readings can be large; an effect the other way counts as inactive or inconclusive.

Glucocorticoid receptor (Homo sapiens), sequence (P04150 whole entry, looked up): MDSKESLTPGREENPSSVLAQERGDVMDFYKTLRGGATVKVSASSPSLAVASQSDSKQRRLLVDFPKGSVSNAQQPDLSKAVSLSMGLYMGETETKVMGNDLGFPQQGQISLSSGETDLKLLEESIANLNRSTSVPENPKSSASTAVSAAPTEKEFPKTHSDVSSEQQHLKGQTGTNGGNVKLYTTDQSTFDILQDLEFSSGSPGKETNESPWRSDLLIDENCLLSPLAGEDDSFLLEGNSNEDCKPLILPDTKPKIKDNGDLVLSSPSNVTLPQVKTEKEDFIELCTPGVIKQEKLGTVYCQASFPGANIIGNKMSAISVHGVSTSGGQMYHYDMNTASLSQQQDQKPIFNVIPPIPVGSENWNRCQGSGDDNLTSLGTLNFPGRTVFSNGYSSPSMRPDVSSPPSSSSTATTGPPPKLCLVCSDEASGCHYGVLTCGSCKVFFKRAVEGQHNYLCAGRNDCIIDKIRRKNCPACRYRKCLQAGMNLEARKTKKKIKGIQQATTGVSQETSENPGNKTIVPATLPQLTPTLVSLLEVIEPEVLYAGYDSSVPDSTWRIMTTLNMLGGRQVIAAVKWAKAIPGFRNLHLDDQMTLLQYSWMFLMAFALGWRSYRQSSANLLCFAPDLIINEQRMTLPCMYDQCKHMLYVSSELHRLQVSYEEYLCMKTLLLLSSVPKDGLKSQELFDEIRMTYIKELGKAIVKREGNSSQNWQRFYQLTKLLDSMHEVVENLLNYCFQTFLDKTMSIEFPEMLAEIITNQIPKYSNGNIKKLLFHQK

With `Cc1cc([N+](=O)[O-])ccc1N`, the Potency entry in test [1], in test [2], in test [7], in test [10], in [14] and in [16] was “inactive” each time. For the same molecule, the Potency result in test [17] and in test [18] was “inactive” in each case. For the same molecule, the Potency in test [3] is 47.9 µM (active). The call in test [4], in [5], in test [6], in test [8], in test [9] and in [11] was inactive. In addition, the outcome in test [12], in test [13] and in [15] was inactive.

`CO[C@@H]1[C@@H](OC)[C@H](C)[C@@](O)(CC(=O)O)O[C@H]1[C@H](C)[C@H]1O[C@@]2(CC[C@@](C)([C@H]3CC[C@@](C)([C@@H]4O[C@@H]([C@H]5O[C@](C)(O)[C@H](C)C[C@@H]5C)C[C@@H]4OC4C[C@H](OC)[C@@H](OC)[C@H](C)O4)O3)O2)C[C@H](O)[C@H]1C` (some centres not stated): the Potency result in [1], in [2], in test [7], in test [10], in test [14] and in [16] was “inactive” in each case. Besides, in test [17], the Potency entry was “inactive”. Further, the Potency in test [3] was 1.19 µM (active). Also, the molecule was called inactive in test [4], in [5], in test [6], in test [8], in test [9] and in [11]. In addition, the outcome in test [12], in [13] and in [15] was inactive.

Take `CC(C(=O)O)c1ccc(C(=O)c2cccs2)cc1` (configuration not stated): the Potency entry in [1], in [2], in [3], in [17] and in test [18] was “inactive” throughout. The call in [4] was inactive. Besides, the fluorescence, relative to Rose Bengal in test [5] is 0.487% [at 18.6 µM]. Also, the fluorescence, % of fluorescein control in [6] is -0.0382% [at 18.6 µM]; in test [15], -0.0792% [at 18.6 µM]. In addition, in [7], the fluorescence, % of triamterene was -0.243% [at 18.6 µM]. Moreover, the fluorescence, % of fluorescent control in test [8] was 0.162% [at 18.6 µM]; in test [10] it was -0.0817% [at 18.6 µM]; in test [12], -0.0893% [at 18.6 µM]; in test [14], -0.005% [at 18.6 µM]; in [16] it was 0.0525% [at 18.6 µM]. Moreover, the fluorescence, % of fluorescein in test [9] was 0.0235% [at 18.6 µM]. Also, the activity change in test [11] was -0.0028% [at 18.6 µM]. Moreover, the fluorescence, % of Rose Bengal in test [13] was -0.362% [at 18.6 µM].

For the molecule `OCC(CO)n1cnc(-c2ccc(F)cc2)c1-c1ccnc(Oc2ccccc2)n1`, the Potency result in test [1], in test [2], in test [3], in test [7], in [10] and in test [14] was “inactive” throughout. For the same molecule, the Potency entry in test [16] and in test [17] was “inactive” each time. The molecule was classed as inactive in test [4], in [5], in [6], in test [8], in test [9] and in test [11]. Also, the call in test [12], in test [13] and in test [15] was inactive.

On to `O=C1NC(=O)c2cccc3cccc1c23`, for which the Potency entry in [1], in test [2], in test [3], in test [7], in test [14] and in test [16] was “inactive” throughout. Moreover, the Potency entry in [17] and in [18] was “inactive” each time. Moreover, the molecule was called inactive in test [4], in test [5], in test [6], in test [8], in [9] and in test [11]. The outcome in test [12], in [13] and in test [15] was inactive. In addition, in [19], the Potency was 10.9 µM (active).

Take `CC(C)C1CCC(C(=O)N[C@H](Cc2ccccc2)C(=O)O)CC1` (some centres not stated): the Potency entry in test [1], in test [2], in [3], in [7], in test [14] and in test [16] was “inactive” each time. Moreover, the Potency result in [17] was “inactive”. In addition, the molecule was classed as inactive in [4], in test [5], in test [6], in [8], in [9] and in test [11]. The outcome in test [12], in test [13] and in test [15] was inactive.

`COc1cc(C(C)=O)ccc1OCCCN1CCC(c2noc3cc(F)ccc23)CC1`: the Potency result in test [1], in [2], in test [3], in test [7], in test [10] and in [14] was “inactive” in each case. Moreover, the Potency result in test [16], in test [17] and in test [18] was “inactive” throughout. Moreover, the molecule was called inactive in test [4], in test [5], in test [6], in test [8], in [9] and in [11]. The call in [12], in [13] and in [15] was inactive.
